Drawing on PubChem BioAssay (EPA / NIEHS), this text covers AC50 and outcome for three compounds.

Each structure is given as a SMILES string. The source made the active and inactive calls. Rule for the calls: active = hit-call score of the fitted dose curve at least 0.9, where 1 is the maximum; inactive = score below 0.9.

Read-out in test [1]: Human Leukocyte Antigen - DR isotype (HLADR), HLA-DRA (gene 3122)
Kind of test: BSK_3C_HLADR: BioMAP Diversity Plus: 3C Assay for Human Leukocyte Antigen - DR isotype (HLADR) Biomarker Activity (AID 2283019). The conditions noted are these: primary human endothelial cells (HUVEC); actives raise or lower the signal. Summed up: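 ELISA readout of surface HLA-DR on human umbilical vein endothelium, taken 24 h after chemical treatment. Gain- and loss-of-signal were both fitted relative to DMSO.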

Test [2] in a line: BSK_3C_Vis: BioMAP Diversity Plus: 3C Assay for Morphology Visualization (AID 2283025).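 For AC50: light microscopy image of cell morphology used as background control.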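 Note: fitted both ways so gain or loss versus DMSO counts.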 The conditions noted are these: primary human endothelial cells (HUVEC). Summed up: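 Chemicals were added to primary human umbilical vein endothelium, cells were incubated 24 h, and morphology was then visualized by light microscopy. Gain or loss of signal was fitted bidirectionally relative to DMSO.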

Read-out in test [3]: Human Leukocyte Antigen - DR isotype (HLADR), HLA-DRA (gene 3122)
Kind of test: BSK_BE3C_HLADR: BioMAP Diversity Plus: BE3C Assay for Human Leukocyte Antigen - DR isotype (HLADR) Biomarker Activity (AID 2283032). The conditions noted are these: primary human bronchial epithelial cells; actives raise or lower the signal. Summed up: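 ELISA read-out of HLA-DR on human lung bronchial epithelial primary cells, measured 24 h post-dosing. Both increases and decreases were scored relative to DMSO vehicle.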

Read-out in test [4]: Interleukin-8 (IL8), CXCL8 (gene 3576)
Kind of test: BSK_CASM3C_IL8: BioMAP Diversity Plus: CASM3C Assay for Interleukin-8 (IL8) Biomarker Activity (AID 2283042).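 Note: IL-8 protein level quantified by ELISA.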 The conditions noted are these: primary human coronary artery smooth muscle cells; actives raise or lower the signal.

Read-out in test [5]: Monokine induced gamma interferon (MIG), CXCL9 (gene 4283)
Put plainly: BSK_CASM3C_MIG: BioMAP Diversity Plus: CASM3C Assay for Monokine induced gamma interferon (MIG) Biomarker Activity (AID 2283048).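 Note: MIG protein level measured by ELISA.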 Particulars: primary human coronary artery smooth muscle cells; actives raise or lower the signal.

Read-out in test [6]: Urokinase-type plasminogen activator receptor (uPAR), PLAUR (gene 5329)
Kind of test: BSK_CASM3C_uPAR: BioMAP Diversity Plus: CASM3C Assay for Urokinase-type plasminogen activator receptor (uPAR) Biomarker Activity (AID 2283054).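 Note: cell-surface uPAR protein level quantified by ELISA.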 Particulars: primary human coronary artery smooth muscle cells; actives raise or lower the signal.

Read-out in test [7]: Intercellular Adhesion Molecule 1 (ICAM1), ICAM1 (gene 3383)
Put plainly: BSK_KF3CT_ICAM1: BioMAP Diversity Plus: KF3CT Assay for Intercellular Adhesion Molecule 1 (ICAM1) Biomarker Activity (AID 2283067). The conditions noted are these: primary human keratinocytes with fibroblasts; actives raise or lower the signal. Summed up: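 ICAM-1 levels are measured by ELISA 24 h after dosing a primary human co-culture of keratinocytes and foreskin fibroblasts. Activity in either direction is fitted relative to DMSO vehicle.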

Read-out in test [8]: Macrophage colony-stimulating factor (MCSF), CSF1 (gene 1435)
Put plainly: BSK_LPS_MCSF: BioMAP Diversity Plus: LPS Assay for Macrophage colony-stimulating factor (MCSF) Biomarker Activity (AID 2283083). Particulars: primary human HUVEC with PBMC; actives raise or lower the signal. Summed up:
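ELISA readout of M-CSF after 24 h compound exposure in a human endothelial/PBMC co-culture. Activity, in either direction, is fitted relative to DMSO vehicle.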

Read-out in test [9]: Tissue Factor, F3 (gene 2152)
Put plainly: BSK_LPS_TissueFactor: BioMAP Diversity Plus: LPS Assay for Tissue Factor Biomarker Activity (AID 2283084). Particulars: primary human HUVEC with PBMC; actives raise or lower the signal. Summed up: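 ELISA signal for cell-surface Tissue Factor (CD142) was read 24 h after compound dosing of an LPS-stimulated human endothelial–PBMC primary co-culture. Gain or loss of signal was scored relative to DMSO.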

Read-out in test [10]: Vascular cell adhesion molecule 1 (VCAM1), VCAM1 (gene 7412)
Kind of test: BSK_LPS_VCAM1: BioMAP Diversity Plus: LPS Assay for Vascular cell adhesion molecule 1 (VCAM1) Biomarker Activity (AID 2283086). The conditions noted are these: primary human HUVEC with PBMC; actives raise or lower the signal. Summed up:
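HUVEC + PBMC co-culture, LPS system; compound 24 h; VCAM-1 by ELISA; bidirectional fit vs DMSO control; parallel SRB (0.1%, TCA-fixed, 560 nm) for cytotoxicity.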

Read-out in test [11]: CD40, CD40 (gene 958)
Kind of test: BSK_SAg_CD40: BioMAP Diversity Plus: SAg Assay for CD40 Biomarker Activity (AID 2283088). Particulars: primary human HUVEC with PBMC; actives raise or lower the signal. Summed up: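 Compounds were dosed onto a human primary endothelial–PBMC co-culture, and after 24 h CD40 was quantified by ELISA using a fluorescence signal. Activity in either direction was fitted relative to DMSO.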

Read-out in test [12]: Monocyte Chemoattractant Protein-1 (MCP1), CCL2 (gene 6347)
Kind of test: BSK_SAg_MCP1: BioMAP Diversity Plus: SAg Assay for Monocyte Chemoattractant Protein-1 (MCP1) Biomarker Activity (AID 2283090). The conditions noted are these: primary human HUVEC with PBMC; actives raise or lower the signal. Summed up: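 MCP-1 levels in the endothelial–PBMC SAg co-culture were quantified by ELISA at 24 h post-dosing; both increases and decreases versus DMSO scored. Cytotoxicity monitored by SRB total protein in parallel cultures.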

Read-out in test [13]: Monokine induced gamma interferon (MIG), CXCL9 (gene 4283)
Put plainly: BSK_SAg_MIG: BioMAP Diversity Plus: SAg Assay for Monokine induced gamma interferon (MIG) Biomarker Activity (AID 2283092). The conditions noted are these: primary human HUVEC with PBMC; actives raise or lower the signal. Summed up: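 Endothelial cells and PBMC were co-cultured, exposed to test chemicals, and sampled 24 h later. MIG was measured by ELISA, and responses were fitted in both directions relative to DMSO.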

Read-out in test [14]: Interleukin-8 (IL8), CXCL8 (gene 3576)
Put plainly: BSK_SAg_IL8: BioMAP Diversity Plus: SAg Assay for Interleukin-8 (IL8) Biomarker Activity (AID 2283094). The conditions noted are these: primary human HUVEC with PBMC; actives raise or lower the signal. Summed up:
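ELISA read-out of IL-8 in a primary human vascular co-culture (umbilical vein endothelium plus PBMC), taken 24 h after compound addition. Values derive from bidirectional fits against DMSO negative controls.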

Test [15] in a line: BSK_SAg_Proliferation: Cell Proliferation Assessment in the BioMAP Diversity Plus: SAg Assay (AID 2283095).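 Note: relative cell number as total protein by SRB absorbance in sub-confluent culture.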 Particulars: primary human HUVEC with PBMC. Summed up: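 Cells (endothelium plus PBMC, human primary) were dosed with chemical, cultured 96 h, fixed in 10% TCA and stained with 0.1% SRB. Absorbance at 560 nm gave relative protein, fitted bidirectionally relative to DMSO.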

A short description of test [16]: BSK_BT_Bcell_Proliferation: Viability Assessment in the BioMAP Diversity Plus: BT Assay for B cell Proliferation (AID 2284227). Particulars: primary human B cells with PBMC. Summed up: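 Read-out is absorbance at 560 nm from sulforhodamine B staining of total protein, reflecting relative cell numbers in a human B cell and PBMC co-culture after 72 h of chemical exposure. Values were referenced to DMSO.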

Read-out in test [17]: Interleukin 17A (IL17A), IL17A (gene 3605)
Kind of test: BSK_BT_xIL17A: BioMAP Diversity Plus: BT Assay for Interleukin 17A (IL17A) Biomarker Activity (AID 2284229). Particulars: primary human B cells with PBMC. Summed up:
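Secreted IL-17A was the measured endpoint, read by Luminex xMAP multiplex in supernatants of a human B cell/PBMC co-culture harvested 24 h after chemical dosing. Signal increase relative to DMSO defined activity.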

Read-out in test [18]: Collagen III, COL3A1 (gene 1281)
Put plainly: BSK_MyoF_CollagenIII: BioMAP Diversity Plus: MyoF Assay for Collagen III Biomarker Activity (AID 2284239). Particulars: primary human lung fibroblasts. Summed up: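 ELISA read-out of collagen III from human lung fibroblasts after 24 h of chemical treatment. The DMSO control served as negative control and baseline, with values fitted in the positive direction.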

Read-out in test [19]: Interleukin 2 (IL2), IL2 (gene 3558)
Kind of test: BSK_BT_xIL2: BioMAP Diversity Plus: BT Assay for Interleukin 2 (IL2) Biomarker Activity (AID 2284245). The conditions noted are these: primary human B cells with PBMC. Summed up: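 B cell + PBMC co-culture (human primary), compound added, 24 h incubation; secreted IL-2 measured multiplexed on Luminex xMAP; gain-of-signal fit vs DMSO.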

Read-out in test [20]: Matrix Metallopeptidase 1 (MMP1), MMP1 (gene 4312)
Put plainly: BSK_MyoF_MMP1: BioMAP Diversity Plus: MyoF Assay for Matrix Metallopeptidase 1 (MMP1) Biomarker Activity (AID 2284268). Particulars: primary human lung fibroblasts. Summed up:
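Lung fibroblast cultures were dosed with test chemicals and, after 24 h, MMP1 levels were measured by ELISA; responses were referenced to DMSO and analysed for increases.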

As usually defined, the AC50 is the concentration at which the activity in the assay is half-maximal.

On to `CCc1cc(C)cc(CC)c1-c1c(OC(=O)C(C)(C)C)n2n(c1=O)CCOCC2`, for which the concentration at half-maximal activity (AC50) in test [1] is 24.7 µM (active); in test [3], 3.97 µM (active); in test [10], 3.97 µM (active). For the same compound, the outcome in [2], in [4], in [5], in test [6], in [7] and in test [8] was inactive. In addition, the outcome in test [9], in test [11], in [12], in test [13], in test [14] and in [15] was inactive. For the same compound, the outcome in test [16], in test [17], in test [18], in test [19] and in test [20] was inactive.
With `c1ccc(Nc2ccc3ccccc3c2)cc1`, the AC50 in test [1] is 31.1 µM (active); in test [2], 8.8 µM (active); in [3], 20 µM (active); in test [7] it was 36.6 µM (active); in test [16] it was 27.2 µM (active); in [17], 20 µM (active). For the same compound, the concentration at half-maximal activity (AC50) in test [18] and in test [19] was 20 µM (active) each time. For the same compound, the outcome in test [4], in test [5], in test [6], in test [8], in [9] and in test [10] was inactive. The result in [11], in test [12], in test [13], in test [14], in [15] and in test [20] was inactive.
For `CCCCCCCCCCCC#N`, the concentration at half-maximal activity (AC50) in test [1] was 28.6 µM (active); in [2], 40.2 µM (active); in test [8] it was 38 µM (active); in test [9], 24.1 µM (active); in test [10], 33.6 µM (active); in [11], 27.7 µM (active). Moreover, the half-maximal activity concentration (AC50) in test [12] is 33 µM (active); in [14], 32.7 µM (active); in test [18], 29.6 µM (active); in [20], 33.7 µM (active). Further, the result in [3], in [4], in test [5], in test [6], in test [7] and in [13] was inactive. Moreover, the result in [16], in test [17] and in test [19] was inactive.
